IL1B secr inh: blocks inflammasome-driven IL-1 beta release | THP-1 LPS/ATP IL-1B secretion, AlphaLISA, 16 h; stronger effect = lower value | activity change, % at 57.5 µM | hit rate 4.7% among 360,000 | AID 743279; in the data active = activity change below about -50%; inconclusive = mostly about -30% to -49%
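Secreted IL-1B measured by AlphaLISA bead assay after 16 h compound exposure of THP-1 cells; compounds (final up to 57.5 uM) added 1 h before LPS (250 ng/mL) and ATP (1.25 mM) stimulation; lower signal means less secretion.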
S2 tox: reduces viability in counter-screen for ATXN expression inhibitors; AID 651635; S2 cells (HEK-293 line with an ATXN2-luciferase reporter) viability, CellTiter-Fluor protease fluorescence, 24 h; Potency, µM (doses to about 56.7 µM), most hits filed as cytotoxic; hit rate 0.49% among 400,000; also: nearly all actives have a fitted effect of over 40% in size
MCF10A rereplic: DNA re-replication induction in MCF 10a cells | MCF 10A DNA re-replication, Hoechst nuclear intensity, 48 h | Potency, µM (series often up to 46.1 µM), usual class: activators | hit rate 2.9% among 350,000 | AID 624296; also: nearly all actives have a fitted effect of over 50% in size
SW480 rereplic: DNA re-replication induction in SW480 cells; SW480 DNA re-replication, Hoechst DNA content imaging, 48 h; Potency, µM (doses to about 46.1 µM), actives largely listed as activators; hit rate 1.8% among 340,000; AID 624297; also: nearly all actives have a fitted effect of over 55% in size
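Per well, 250 cells were exposed to pinned compound for 48 hr. Nuclear DNA was visualised with Hoechst (40 min, 37 C) and total object intensity recorded by fluorescence scanning.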
PINK1 modulator: PINK1 expression modulation; Potency, µM (series often up to 76.6 µM), usual class: activators; hit rate 0.2% among 410,000; PINK1 immunofluorescence, high-content cytometry, 24 h; active = well fitted activation curve with a large enough effect; inconclusive = small, poorly fitted or top-dose-only effect; cell line not stated here; also: nearly all actives have a fitted effect of over 65% in size
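Compound titrations (5 concentrations, 24 h) on a stable cell line; DMSO and CCCP controls. Endpoint: fixed-cell PINK1 immunofluorescence with mitochondrial, cell and nuclear markers, scanned by microplate cytometer.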
ATXN2 expr inh: ATXN2 expression inhibition; HEK-293 ATXN2-luciferase reporter, luminescence, 24 h; Potency, µM (highest dose often 57 µM), actives largely listed as inhibitors; hit rate 0.72% among 360,000; AID 1745845; also: nearly all actives have a fitted effect of over 55% in size
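ATXN2-luciferase reporter cells (luciferase flanked by upstream and downstream ATXN2 gene portions) were treated 24 h at 37 °C with compounds at up to 57 uM. SteadyGlo luminescence gave expression; GF-AFC fluorescence gave viability.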
Each line names hits and unclear results; the compound was inactive in the other large screens. Hits are enriched below; roughly 7.1% of the tested compounds scored in any of these assays. Unless noted, calls follow the shape of the dose curve; as a rule, active = well fitted curve in the direction sought with a large enough effect; inconclusive = small, poorly fitted or top-dose-only effect, or another doubt; inactive = no such curve, though single readings can be large; an effect the other way counts as inactive or inconclusive.

O=S(=O)(Nc1nc2ccccc2nc1Nc1cccc(S(=O)(=O)N2CCCCC2)c1)c1ccccc1	S2 tox inconclusive, MCF10A rereplic inconclusive, PINK1 modulator 25.1µM, ATXN2 expr inh inconclusive
CNc1ccccc1C(=O)OC(C)C(=O)Nc1ccc(Cl)cn1 (configuration not stated)	IL1B secr inh -75, MCF10A rereplic inconclusive, SW480 rereplic inconclusive, ATXN2 expr inh 8.9µM
COc1cc(CNc2ccc(C)c(C)c2)cc(OC)c1OC	MCF10A rereplic 16.4µM, SW480 rereplic 8.2µM, PINK1 modulator inconclusive
COc1ccc(CCNC(=O)CN(c2ccccc2OC)S(=O)(=O)c2ccc(C)cc2)cc1	IL1B secr inh -51, S2 tox inconclusive, SW480 rereplic inconclusive, ATXN2 expr inh inconclusive
O=C(C#Cc1ccccc1)Nc1ccc(F)cc1	IL1B secr inh -97, SW480 rereplic inconclusive
CN(CC(=O)Nc1ccccc1Cl)C(=O)COC(=O)c1ccc(Cl)nc1	none
Cc1cc(OCCN2CC(C)OC(C)C2)ccc1[N+](=O)[O-] (configuration not stated)	none
CC(C)(C)NCCC(O)c1cc(C(F)(F)F)nc2c(C(F)(F)F)cccc12 (configuration not stated)	IL1B secr inh -88, SW480 rereplic inconclusive
Fc1ccc(CNC(=S)NC2CCCC2)cc1	IL1B secr inh -142.2, SW480 rereplic inconclusive (no result: ATXN2 expr inh)
c1ccc(-c2nc(N3CCNCC3)nc3ccccc23)cc1	IL1B secr inh inconclusive, MCF10A rereplic 0.71µM, SW480 rereplic 23µM
COc1ccc(C2NC(=O)N(C)C3=C2C(=O)N(c2cccc(C(=O)O)c2)C3)cc1 (configuration not stated)	none (no result: IL1B secr inh, MCF10A rereplic, SW480 rereplic)
Cc1cccc(C2=NN(c3ccccc3)[C@@H](C(=O)N3CCOC3=O)[C@@H]2c2ccccc2)c1	S2 tox inconclusive, MCF10A rereplic inconclusive, SW480 rereplic 16µM
C=C(C)Cn1c(SCC(=O)Nc2cc(C)ccc2C)nc2sc3c(c2c1=O)CCCC3	none (no result: IL1B secr inh, MCF10A rereplic, SW480 rereplic)
O=[N+]([O-])c1ccc(NN=Cc2ccc(O)cc2O)nc1	MCF10A rereplic inconclusive, SW480 rereplic inconclusive, ATXN2 expr inh inconclusive
NC(=O)CSc1ncc2c(n1)-c1ccccc1N(Cc1cccc(F)c1)S2(=O)=O	none (no result: IL1B secr inh, MCF10A rereplic, SW480 rereplic)
Cc1ccc(C=Nc2ccccc2C(N)=O)cc1	S2 tox inconclusive, MCF10A rereplic 11.6µM, SW480 rereplic inconclusive
COc1cc(-c2c(-c3cc(OC)c(OC)c(OC)c3)noc2C)ccc1F	MCF10A rereplic inconclusive, SW480 rereplic 1.3µM
COc1ccc(N2CCN(Cc3nc4sc(C)c(C)c4c(=O)[nH]3)CC2)cc1	none
BrC(=C\c1ccccc1)/C=N/n1cnnc1	S2 tox inconclusive, MCF10A rereplic 16.4µM (no result: ATXN2 expr inh)
N=c1oc2cc(O)ccc2cc1C(=O)Nc1ccc(Br)cc1	IL1B secr inh -89.9, MCF10A rereplic 5.17µM, SW480 rereplic 1.64µM, PINK1 modulator inconclusive (no result: S2 tox)
C=CCC[C@@H](Cc1ccc(F)cc1)C(=O)OC[C@@H](Cc1c[nH]c2ccccc12)NC(=O)[C@@H](CC=C)CC(=O)NCCO	IL1B secr inh -65, S2 tox 32µM, MCF10A rereplic inconclusive, SW480 rereplic inconclusive, ATXN2 expr inh inconclusive
CCOc1c(Br)cc(CNc2ccc(N3CCOCC3)cc2)cc1OC	none
Cc1cc(C)n(-c2nc3ccccc3nc2Nc2ccc(N(C)C)cc2)n1	none (no result: IL1B secr inh, MCF10A rereplic, SW480 rereplic)
COc1ccc(C(C(=O)Nc2ccc3c(c2)OCO3)N(C)C(=O)Cc2c[nH]c3ccccc23)cc1 (configuration not stated)	IL1B secr inh -58.2
CCN(CC)S(=O)(=O)c1ccc(C)c(C)c1	none
CCOc1cc(S(=O)(=O)NCCCn2ccnc2)ccc1Cl	none
C=C(C)c1ccc(C(C)(C)NC(=O)NCc2ccco2)cc1	none
CCOc1ccc(CCN2C(=O)C(=O)N([C@@H](Cc3ccccc3)CN3CCC[C@H]3CN3C(=O)C(=O)NC[C@@H]3Cc3ccccc3)C[C@@H]2Cc2ccccc2)cc1	IL1B secr inh inconclusive, S2 tox 28µM, ATXN2 expr inh inconclusive (no result: MCF10A rereplic, SW480 rereplic)
CCOC(=O)N1CCN(S(=O)(=O)c2ccc(OCC(=O)OC)c(Cl)c2)CC1	IL1B secr inh -91.3
COc1cccc(NC2=C(Cl)C(=O)OC2OC(=O)c2ccco2)c1 (configuration not stated)	IL1B secr inh inconclusive, MCF10A rereplic 14.1µM, SW480 rereplic inconclusive
CCOC(=O)C(C)Oc1cccc2c(=O)n(CC(=O)NCc3ccccc3)ccc12 (configuration not stated)	IL1B secr inh -98.2, S2 tox inconclusive, MCF10A rereplic 0.581µM, SW480 rereplic 1.3µM
Cc1nc(N2CCC(C)CC2)c2oc3ccccc3c2n1	MCF10A rereplic inconclusive
COC(=O)C1=CN(Cc2cccs2)C=C(C(=O)OC)C1c1cccc(Cl)c1	S2 tox inconclusive, MCF10A rereplic 7.3µM, SW480 rereplic inconclusive
COC(=O)C1=C(Nc2ccc(C)cc2)C=C(C)C(C(=O)OC)C1c1cccc(OC)c1 (configuration not stated)	S2 tox inconclusive, MCF10A rereplic inconclusive, SW480 rereplic 23.1µM
CC(=O)Nc1ccc(S(=O)(=O)N2CCN(S(=O)(=O)c3ccccc3)CC2)cc1	none
COCCNc1c(-c2cc3ccc(C)c(C)c3[nH]c2=O)nc2ccccn12	IL1B secr inh -59
O=S(=O)(N/N=C\c1ccc(-c2ccccc2Cl)o1)c1ccccc1	MCF10A rereplic inconclusive, SW480 rereplic inconclusive
CCN(Cc1ccccc1)Cc1c(O)ccc2oc(C)c(C(=O)Nc3ccccc3C)c12	none (no result: IL1B secr inh, S2 tox, MCF10A rereplic, SW480 rereplic, ATXN2 expr inh)
CCCC(=O)NC1CCc2cc(OC)c(OC)c(OC)c2-c2ccc(OC)c(=O)cc21 (configuration not stated)	MCF10A rereplic inconclusive, SW480 rereplic 0.0046µM
COc1ccc(Cl)cc1C(=O)Nc1cccc(-c2ccc3nncn3n2)c1	IL1B secr inh -64
Cc1cc(Br)ccc1NC(=O)CN(C)C(=O)c1cc([N+](=O)[O-])ccc1N1CCOCC1	IL1B secr inh -59
Cc1ccc(-c2nc3c4ccccc4n(CC(=O)N4CCN(c5ccccc5F)CC4)c(=O)n3n2)cc1	none (no result: IL1B secr inh, MCF10A rereplic, SW480 rereplic)
O=C1c2[nH]nc(-c3ccccc3O)c2C(c2cccc(OCc3ccccc3)c2)N1CCCO (configuration not stated)	none (no result: IL1B secr inh, S2 tox, MCF10A rereplic, SW480 rereplic, ATXN2 expr inh)
COc1ccc(CN(C(=O)Cc2c[nH]c3ccccc23)C(C(=O)NC2CCCCC2)c2ccc(C)o2)cc1 (configuration not stated)	IL1B secr inh -58.9, MCF10A rereplic inconclusive (no result: S2 tox, PINK1 modulator, ATXN2 expr inh)
Cc1c(N)cc2c(c1N)C(C)(C)CC2(C)C	none
CCCCC/C=C\C/C=C\CCCCCCCC(=O)O	MCF10A rereplic inconclusive (no result: IL1B secr inh, S2 tox, PINK1 modulator, ATXN2 expr inh)
CC(SC(C)C(=O)NN=Cc1cccc(Cl)c1)C(=O)NN=Cc1cccc(Cl)c1 (configuration not stated)	MCF10A rereplic 4.11µM, SW480 rereplic 9.2µM, ATXN2 expr inh inconclusive
O=C(Nc1ccc(N2CCN(Cc3ccccc3F)CC2)cc1)c1ccccc1[N+](=O)[O-]	MCF10A rereplic inconclusive
COc1cc([N+](=O)[O-])ccc1NC(=O)N1CCC2(CC1)Nc1ccccc1-n1cccc12	none (no result: IL1B secr inh, S2 tox, MCF10A rereplic, SW480 rereplic, ATXN2 expr inh)
Cc1cnc(SCC2CCCO2)nc1C1CCCN(C(=O)c2ccc(S(N)(=O)=O)cc2)C1 (configuration not stated)	none (no result: IL1B secr inh, MCF10A rereplic, SW480 rereplic, ATXN2 expr inh)
C/C(O)=C/c1nc2ccccc2[nH]c1=O	none
CCn1cc(/C=C(\NC(=O)c2ccc(OC)c(OC)c2)C(=O)NCCCn2ccnc2)c2ccccc21	none (no result: IL1B secr inh, MCF10A rereplic, SW480 rereplic)
O=C1ON=C(c2ccc(Cl)cc2)/C1=C/c1ccc(O)cc1	IL1B secr inh -102, S2 tox inconclusive, MCF10A rereplic inconclusive

High-throughput results: PubChem, National Center for Advancing Translational Sciences (NCATS)
